Laboratory results as given in PubChem BioAssay AID1159577 (Broad Institute, 2015).
Hit rate of the full screen: of about 1,300 compounds, about 240 (18%) were called active. Inconclusive results (about 8%) are left out. The rule behind the calls is not given here. Not all results are given here. Entries with a potency or affinity are not part of this list.

Test: toxicity to human hepatoma HepG2 cells – cell-based, cherry-picked samples, cytotoxicity control, dose response (AID 1159577);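 note: 0% = neutral control wells and -100% = positive control wells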
Details: HepG2 cytotoxicity counterscreen, plate reader; series mostly up to 19.5 µM; activity change, negative = cytotoxicity: at the top concentration
For `COc1ccc(S(=O)(=O)N(C)C[C@@H]2OCc3ccccc3-c3c(n(C)c4ccccc34)C(=O)N([C@H](C)CO)C[C@H]2C)cc1`, the “activity change, negative = cytotoxicity” value was 3.61% (inactive). In the case of `C[C@@H]1CN([C@@H](C)CO)C(=O)c2c(c3ccccc3n2C)-c2ccccc2CO[C@H]1CN(C)S(=O)(=O)c1ccc(C(F)(F)F)cc1`, the “activity change, negative = cytotoxicity” value is reported as -12.8% (inactive). In the case of `O=C(c1ccccn1)N1CC[C@H]2[C@H](CO)Nc3ccc(-c4ccccc4)cc3[C@H]21`, the “activity change, negative = cytotoxicity” value is reported as -7.67% [at 21 µM] (inactive). With `CCC(=O)N1CCC2(CC1)CN(Cc1ccc(Cl)cc1)[C@H](CO)c1[nH]c3cc(OC)ccc3c12` the “activity change, negative = cytotoxicity” value was 18.2% (inactive). With `Cc1ccccc1-c1ccc(C2[C@H]3CNC[C@@H]2N3S(=O)(=O)c2cccc(F)c2)cc1` (some centres undefined) the “activity change, negative = cytotoxicity” value was -5.53% (inactive). In the case of `N#C[C@@H]1[C@@H](c2ccc(C#Cc3ccc(F)cc3)cc2)[C@H](CO)N1C(=O)C1CCCC1`, the “activity change, negative = cytotoxicity” value is reported as -33.8% (inactive). With `CC(C)NC(=O)N1[C@H](C#N)[C@H](c2ccc(C#CC3CCCCC3)cc2)[C@@H]1CO` the “activity change, negative = cytotoxicity” value was -21.3% (inactive). In the case of `N#C[C@@H]1[C@H](c2ccc(C#CC3CCCCC3)cc2)[C@H](CO)N1C(=O)Nc1ccc(F)cc1`, the “activity change, negative = cytotoxicity” value is reported as -17.3% [at 21 µM] (inactive). With `N#C[C@@H]1[C@@H](c2ccc(C#CC3CCCCC3)cc2)[C@H](CO)N1C(=O)Nc1ccc(F)cc1` the “activity change, negative = cytotoxicity” value was -16.3% (inactive). With `OC[C@@H]1[C@@H](c2ccccc2)C2(CN(CCC(F)(F)F)C2)N1Cc1ccccc1` the “activity change, negative = cytotoxicity” value was -1.13% [at 21 µM] (inactive). In the case of `O=C(C[C@@H]1C[C@H]2c3cc(NC(=O)Nc4ccccc4)ccc3O[C@H]2[C@H](CO)O1)NCc1ccccc1`, the “activity change, negative = cytotoxicity” value is reported as -34.5% (inactive). With `O=C(c1cccnc1)N1CC(=O)N2[C@H](C1)[C@@H](c1ccc(-c3cccnc3)cc1)[C@@H]2CO` the “activity change, negative = cytotoxicity” value was 2.75% (inactive). For `CN1c2ccc(-c3ccccc3)cc2[C@@H]2[C@@H](CCN2C(=O)c2ccccc2)[C@H]1CO`, the “activity change, negative = cytotoxicity” value was 4.78% (inactive). In the case of `CCS(=O)(=O)N1CCCCN2[C@H](CO)[C@@H](c3ccc(-c4cccc(C#N)c4)cc3)[C@@H]2C1`, the “activity change, negative = cytotoxicity” value is reported as 7.54% (inactive). With `COc1ccc(NC(=O)N2CCCCN3[C@H](CO)[C@H](c4ccc(-c5ccccc5F)cc4)[C@@H]3C2)cc1` the “activity change, negative = cytotoxicity” value was -16.4% (inactive). For `CCS(=O)(=O)N1CC(=O)N2[C@H](CO)[C@@H](c3ccc(-c4ccccc4F)cc3)[C@@H]2C1`, the “activity change, negative = cytotoxicity” value was 5.53% (inactive). In the case of `Cc1cccc(S(=O)(=O)N2CCCCN3[C@H](C2)[C@@H](c2ccc(-c4cccnc4)cc2)[C@@H]3CO)c1`, the “activity change, negative = cytotoxicity” value is reported as 22.7% (inactive). In the case of `N#C[C@@H]1[C@H](c2ccccc2/C=C/c2ccccc2)[C@H](CO)N1S(=O)(=O)c1ccc(F)cc1`, the “activity change, negative = cytotoxicity” value is reported as -7.03% (inactive). For `CCCC(=O)Nc1ccc2c(c1)OC[C@@H](C)N(Cc1cccc(F)c1)C[C@@H](C)[C@H](OC)CN(C)C2=O`, the “activity change, negative = cytotoxicity” value was 13.8% (inactive). For `CC(C)NC(=O)N1[C@H](CO)[C@@H](c2ccccc2)C12CN(Cc1ccc(Cl)cc1)C2`, the “activity change, negative = cytotoxicity” value was -15.9% (inactive). With `CO[C@H]1CN(C)C(=O)c2cc(NC(=O)Cc3ccccc3)ccc2OC[C@H](C)N(C(=O)c2ccccc2F)C[C@H]1C` the “activity change, negative = cytotoxicity” value was -0.533% (inactive). In the case of `CCCNC(=O)Nc1ccc2c(c1)OC[C@H](C)N(Cc1ccc(-c3ccccn3)cc1)C[C@H](C)[C@H](OC)CN(C)C2=O`, the “activity change, negative = cytotoxicity” value is reported as 14.3% (inactive). In the case of `COc1cccc(S(=O)(=O)N2CCC3(CC2)CN[C@H](CO)c2[nH]c4cc(OC)ccc4c23)c1`, the “activity change, negative = cytotoxicity” value is reported as 3.97% [at 21 µM] (inactive). For `C[C@@H]1CN([C@H](C)CO)S(=O)(=O)c2ccc(C#Cc3ccccc3)cc2O[C@H]1CN(C)C(=O)C1CC1`, the “activity change, negative = cytotoxicity” value was -11.3% (inactive). For `CO[C@@H]1CN(C)C(=O)c2ccc(NC(=O)c3ccc4c(c3)OCO4)cc2OC[C@@H](C)N(Cc2ccc3c(c2)OCO3)C[C@H]1C`, the “activity change, negative = cytotoxicity” value was 21.5% (inactive). With `COc1ccc2c3c([nH]c2c1)[C@@H](CO)N(Cc1cc(F)ccc1F)CC31CCN(C(=O)C2CCC2)CC1` the “activity change, negative = cytotoxicity” value was 1.16% (inactive). With `CCS(=O)(=O)N1CCCCN2[C@H](CO)[C@H](c3ccc(-c4cccc(C#N)c4)cc3)[C@H]2C1` the “activity change, negative = cytotoxicity” value was -1.59% (inactive). With `CCS(=O)(=O)N1CCCCN2[C@H](CO)[C@H](c3ccc(-c4cccc(C#N)c4)cc3)[C@@H]2C1` the “activity change, negative = cytotoxicity” value was -8.99% (inactive). With `O=C(c1cnccn1)N1CC(=O)N2[C@@H](CO)[C@H](c3ccc(C#CCc4ccccc4)cc3)[C@@H]2C1` the “activity change, negative = cytotoxicity” value was -3.35% (inactive). For `C[C@H]1CN([C@@H](C)CO)C(=O)c2cc(NC(=O)Nc3ccc(C(F)(F)F)cc3)ccc2O[C@@H]1CN(C)C(=O)Nc1cccc2ccccc12`, the “activity change, negative = cytotoxicity” value was 13.6% (inactive). In the case of `CCCC#Cc1ccc(CC[C@H]2O[C@H]3CC[C@H](CO)O[C@H]3C[C@@H]2n2cc(C(C)(C)O)nn2)cc1`, the “activity change, negative = cytotoxicity” value is reported as -0.199% (inactive). With `O=C(Nc1cccc(F)c1)N1CC(=O)N2[C@H](C1)[C@@H](c1ccc(C#CC3CC3)cc1)[C@@H]2CO` the “activity change, negative = cytotoxicity” value was 12.5% (inactive). In the case of `O=C(Nc1ccccc1F)N1CC(=O)N2[C@H](CO)[C@@H](c3ccc(-c4ccccc4)cc3)[C@H]2C1`, the “activity change, negative = cytotoxicity” value is reported as 16.1% (inactive). With `COc1ccccc1NC(=O)N1CCCCN2[C@H](C1)[C@H](c1ccc(C#CC3CC3)cc1)[C@@H]2CO` the “activity change, negative = cytotoxicity” value was 21.3% (inactive). With `COc1ccccc1NC(=O)N1CCCCN2[C@@H](CO)[C@H](c3ccc(C#CC4CC4)cc3)[C@@H]2C1` the “activity change, negative = cytotoxicity” value was -11.9% (inactive). In the case of `CO[C@H]1CN(C)C(=O)c2cc(NC(=O)C3CC3)ccc2OC[C@H](C)N(Cc2cc(F)ccc2F)C[C@H]1C`, the “activity change, negative = cytotoxicity” value is reported as 10.8% (inactive). For `COCC(=O)N1[C@@H](C#N)[C@H](c2ccccc2-c2ccccc2)[C@@H]1CO`, the “activity change, negative = cytotoxicity” value was -10.8% [at 21 µM] (inactive). With `CCCC#Cc1ccc2c(c1)[C@@H]1[C@@H](CCN1S(=O)(=O)c1ccccc1C)[C@@H](CO)N2` the “activity change, negative = cytotoxicity” value was 6.95% [at 21 µM] (inactive). In the case of `COc1ccc2c3c([nH]c2c1)[C@H](CO)N(Cc1cc(F)ccc1F)CC31CN(C(=O)C2CCC2)C1`, the “activity change, negative = cytotoxicity” value is reported as 9.59% (inactive). With `COc1ccc(-c2ccccc2[C@H]2[C@@H](C#N)N(C(=O)C3CCCCC3)[C@H]2CO)cc1` the “activity change, negative = cytotoxicity” value was 1.19% (inactive). With `C[C@@H]1CN([C@H](C)CO)C(=O)c2cccc(NC(=O)c3ccc(-c4nccs4)cc3)c2O[C@H]1CN(C)Cc1ccc2c(c1)OCO2` the “activity change, negative = cytotoxicity” value was 0.334% (inactive). With `CCCNC(=O)N1[C@H](C#N)[C@H](c2ccc(C3=CCCCC3)cc2)[C@H]1CO` the “activity change, negative = cytotoxicity” value was -10.4% [at 21 µM] (inactive). In the case of `OC[C@@H]1[C@H](c2ccc(C3=CCCC3)cc2)[C@@H](CNC2CCCC2)N1CC1CC1`, the “activity change, negative = cytotoxicity” value is reported as -13.2% (inactive). In the case of `C/C=C/c1ccc([C@H]2[C@@H](CO)N(C(=O)C3CCCC3)[C@H]2CNCCC)cc1`, the “activity change, negative = cytotoxicity” value is reported as -0.865% [at 21 µM] (inactive). In the case of `N#C[C@@H]1[C@@H](c2ccc(C3=CCCCC3)cc2)[C@H](CO)N1C(=O)NC1CCCC1`, the “activity change, negative = cytotoxicity” value is reported as 3.23% (inactive). With `CCC(=O)N1[C@H](CO)[C@H](c2ccc(C3=CCCCC3)cc2)[C@H]1CNCC1CCC1` the “activity change, negative = cytotoxicity” value was -15% (inactive). In the case of `CCCNC[C@H]1[C@@H](c2ccc(C3=CCCCC3)cc2)[C@@H](CO)N1C(=O)C1CCC1`, the “activity change, negative = cytotoxicity” value is reported as -12.2% (inactive). For `CCCNC(=O)N1[C@H](C#N)[C@@H](c2ccccc2C2=CCCC2)[C@@H]1CO`, the “activity change, negative = cytotoxicity” value was -20.4% [at 21 µM] (inactive). In the case of `N#C[C@@H]1[C@H](c2ccc(C3=CCCC3)cc2)[C@@H](CO)N1C(=O)NC1CCCC1`, the “activity change, negative = cytotoxicity” value is reported as -23.9% (inactive).
